# SW480 rereplic = induces DNA re-replication in SW480 colon adenocarcinoma cells | SW480 DNA re-replication, Hoechst DNA content imaging, 48 h | Potency, µM (titrated, usually from 46.1 µM), for inactives: at the highest dose re-replication activation, usual class: activators | hit rate 1.8% among 340,000; also: % of control where 0% means no effect; nearly all actives have a fitted effect of over 55% in size
#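 First, 250 cells per well were seeded. Next, compound or vehicle (23 nL) was pinned in, plates sat 48 hr at 37 C. Finally Hoechst was added for 40 min before fluorescence scanning.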
# PTAP TSG101 blk = blocks PTAP/TSG101 interaction to inhibit HIV-1 budding; Fluorescence polarization, FITC-PTAP peptide / Tsg101 binding; Potency, µM (doses to about 115 µM), without a hit: top-dose activity change, negative = inhibition, hits mostly inhibitors; 340,000 tested, under 10 active; AID 493005; active = well fitted inhibition curve with a large enough effect in the main read-out, with a control signal flat, not every such curve was filed as active; inconclusive = small, poorly fitted or top-dose-only effect, or effect the other way, or a change in a side signal; inactive = no such curve, though single readings can be large or run the other way; also: % of control where 0% means no effect
# Target sequence (Q99816 whole entry, looked up): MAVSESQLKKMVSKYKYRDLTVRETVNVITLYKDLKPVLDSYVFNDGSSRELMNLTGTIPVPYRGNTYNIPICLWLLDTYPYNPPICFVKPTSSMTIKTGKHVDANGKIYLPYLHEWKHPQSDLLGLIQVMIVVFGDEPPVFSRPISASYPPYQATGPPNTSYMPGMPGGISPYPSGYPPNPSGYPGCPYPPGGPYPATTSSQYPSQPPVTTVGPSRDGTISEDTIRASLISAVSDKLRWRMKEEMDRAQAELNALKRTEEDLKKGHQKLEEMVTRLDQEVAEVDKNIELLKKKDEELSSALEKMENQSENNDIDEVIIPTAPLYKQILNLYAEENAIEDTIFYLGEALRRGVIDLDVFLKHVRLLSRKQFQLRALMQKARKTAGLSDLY
#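 Tsg101 binding domain (10 uM final) was mixed with compound and a FITC-labeled PTAP peptide (50 nM final) in HEPES pH 7.5 buffer with NaCl, Tween 20, EDTA and TCEP; fluorescence polarization was read after 20 min at r.t.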
# PINK1 expr mod = changes PINK1 expression; PINK1 immunofluorescence, high-content cytometry, 24 h; Potency, µM (highest dose often 76.6 µM), for the others: at the highest dose activation (PINK1 increase), actives largely listed as activators; hit rate 0.2% among 410,000; active = well fitted activation curve with a large enough effect; inconclusive = small, poorly fitted or top-dose-only effect; cell line not stated here; also: % of control where 0% means no effect; nearly all actives have a fitted effect of over 65% in size
#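 A stable cell line was treated with compounds at 5 concentrations for 24 hours, with CCCP as control. PINK1 levels and mitochondrial localization were measured by immunofluorescence with mitochondrial, cell and nuclear markers after fixation, read by laser-scanning cytometry.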
# MCF10A rereplic = DNA re-replication induction in MCF 10a cells. MCF 10A DNA re-replication, Hoechst nuclear intensity, 48 h. AID 624296. hit rate 2.9% among 350,000. Potency, µM (highest dose often 46.1 µM), for inactives: at the highest dose activity, positive = re-replication, most hits filed as activators; also: % of control where 0% means no effect; nearly all actives have a fitted effect of over 50% in size
# KB-V1 cytotox = kills drug-selected multidrug resistant KB-V1 cells. KB-V1 MDR cells viability, CellTiter-Glo, 72 h. Potency, µM (highest dose often 46.1 µM), hits mostly cytotoxic. hit rate 3.4% among 400,000. AID 1347076; also: % is scaled to controls: 0 for no effect and ±100 for the full control effect; nearly all actives have a fitted effect of over 60% in size
#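 qHTS viability screen in drug-selected KB-V1 MDR cells: 72 h compound treatment at 37 degrees C, ATP luminescence end point.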
# KB-3-1 tox = KB-3-1 parental cell cytotoxicity. Potency, µM (doses to about 46.1 µM), hits mostly cytotoxic. hit rate 1.4% among 400,000. KB-3-1 viability, CellTiter-Glo ATP luminescence, 72 h; also: % is scaled to controls: 0 for no effect and ±100 for the full control effect; nearly all actives have a fitted effect of over 60% in size
#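 Cytotoxicity in the drug-sensitive parental line KB-3-1 was scored as loss of CellTiter-Glo luminescence following 72 h incubation with compound. Values come from curve fitting of normalized concentration-response data.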
# * = called active by the depositor; i = inactive; u = inconclusive; x = not tested or not shown; [ ] = remark or other dose. Compounds with a hit are over-represented: about 6.8% of the library has one in this group of screens. Unless noted, calls follow the shape of the dose curve; as a rule, active = well fitted curve in the direction sought with a large enough effect; inconclusive = small, poorly fitted or top-dose-only effect, or another doubt; inactive = no such curve, though single readings can be large; an effect the other way counts as inactive or inconclusive. Potency is read from the fitted curve at half-maximal effect.
SMILES,SW480 rereplic,PTAP TSG101 blk,PINK1 expr mod,MCF10A rereplic,KB-V1 cytotox,KB-3-1 tox
COc1ccccc1OCCn1c(COc2cc(C)ccc2C)nc2ccccc21,x,x,2%,x,x,x
CCCCOc1ccc(/C(O)=C(\C#N)c2nc3ccccc3[nH]2)cc1,3%,-3%,2%,1%,i,i
CCc1ccc(S(=O)(=O)c2cnc3ccc(OC)cc3c2N2CCCC(C)C2)cc1 (stereo not drawn),x,x,1%,x,u,i
CCOc1cccc(CC(=O)NCc2ccc3c(c2)CCN3C(C)=O)c1OCC,x,x,1%,x,x,x
Cc1ccccc1-c1nccc(NCc2cccs2)n1,x,x,0%,x,x,x
Cc1cc(-c2nnc(SCC(=O)N3C(C)CCCC3C)o2)no1 (stereo not drawn),6.5µM*,-12%,-5%[38.3 µM],u,i,i
COc1ccc2nc(SCC(=O)N(C)C3CCCCC3)c(C#N)cc2c1,u,1%,-3%,6%,15µM*,i
CC(=O)Nc1ccc(C)cc1,1%,2%,0%,10%,i,i
C=CCn1c(SCC(=O)Nc2sccc2C(N)=O)nc2ccccc2c1=O,u,-8%,5%,7%,18µM*,u
COc1cccc(CN2CCc3nnc(CCc4ccccc4)n3CC2)c1OC,x,x,1%,x,x,x
COCCNC(=O)c1nn(-c2ccc(Cl)cc2)nc1CO,x,x,0%,x,x,x
COc1cc(OC)cc(C(=O)NCc2ccc3c(c2)CCN3C(=O)c2ccccc2)c1,x,x,2%,x,x,x
COc1ccc(NC(=O)C2CCCN(S(=O)(=O)c3c(C)[nH]c(=O)[nH]c3=O)C2)cc1OC (stereo not drawn),-2%,-2%,0%,-7%,u,i
Cc1nc([N+](=O)[O-])c(Br)n1CC(=O)c1ccc2ccccc2c1,u,-3%,-1%,0.65µM*,i,i
Cn1nccc1C(=O)N/N=C/c1c(O)ccc2ccccc12,u,-2%,5%,16µM*,u,7.3µM*
COc1ccc(N(C(C)C(=O)N2CCC(Cc3ccccc3)CC2)S(C)(=O)=O)cc1 (stereo not drawn),2%,0%,1%,30%,3.7µM*,u
Cc1c(C(=O)Nc2ccc(F)cc2F)oc2c1-c1nn(Cc3c(F)cccc3Cl)cc1CC2,x,x,1%,x,x,x
O=C(Nc1ccc(Br)cc1F)c1ccc2nc(CCc3ccccc3)oc2c1,x,x,3%,x,i,i
CCCCC(=O)Nc1ccc(Br)cn1,-6%,0%,1%,-7%,i,i
COc1ccc(/C=N/NC(=O)Cn2cnc3ccccc3c2=O)cc1,-2%,0%,1%,u,3.3µM*,i
CCN(CC)CCCNC(=O)c1cc(-c2ccccc2)c(N2CCCCC2)s1,19%,2%,-3%,17%,u,18µM*
C=CCN1CC(c2nc3ccccc3n2CCOc2ccccc2)CC1=O (stereo not drawn),-6%,-3%,1%,-6%,15µM*,i
O=C(Nc1ccc2nccnc2c1)N1CCCCCC1,x,x,2%,x,i,i
Cc1ccc2nc(NNC(=O)c3ccc(S(=O)(=O)N4CCc5ccccc5C4)cc3)sc2c1,u,1%,9%,9.2µM*,i,u
COc1ccc(/C=C(/CC(=O)NCc2ccc(Cl)cc2)c2nc3ccccc3s2)cc1,u,3%,u,2%,10µM*,i
SMILES,SW480 rereplic,PTAP TSG101 blk,PINK1 expr mod,MCF10A rereplic,KB-V1 cytotox,KB-3-1 tox
CCOC(=O)/C(=N\Nc1cccc(C(F)(F)F)c1)N(CCOC)CCOC,0%,-5%,u,8%,23µM*,i
CCc1ccc(NC(=O)c2nc3nc(C)cc(C(F)F)n3n2)cc1,x,x,-1%,x,i,i
Cc1cc(Cl)cc(Br)c1OCCCN1C(=O)NC(C)(C)C1=O,6%,-6%,u,10%,18µM*,u
Cc1ccc(S(=O)(=O)Nc2cccc(C(=O)NCC(c3ccc(F)cc3)N3CCOCC3)c2)cc1 (stereo not drawn),-13%,-4%,4%,-12%,u,i
COc1ccc(NC(=O)CCN2C(=O)C3CC=CCC3C2=O)cc1S(=O)(=O)N1CCCCC1 (stereo not drawn),-3%,-5%,-1%,1%,u,i
Cc1c(NC(=O)COC(=O)c2cc(-c3ccc(-c4ccccc4)cc3)nc3ccccc23)c(=O)n(-c2ccccc2)n1C,x,-6%,1%,21µM*,4.6µM*,9.2µM*
Cc1cccc(N(C)S(=O)(=O)c2ccc(-c3cc(C)no3)s2)c1,0.82µM*,5%,4%,u,u,u
CCCCc1cc(=O)oc2cc(OCC(=O)N(CC)CC)ccc12,-3%,-10%,24%[38.3 µM],9%,7.3µM*,i
CCOc1ccc(CNC(=S)N/N=C\c2ccc([N+](=O)[O-])cc2)cc1,-7%,-2%,4%,-4%,i,i
COc1ccc(C)cc1NC(=O)C(Sc1nnc2ccccn12)c1ccccc1 (stereo not drawn),-2%,-11%,6%,0%,3.3µM*,i
Cn1c(SCc2ccon2)nc2ccccc2c1=O,15µM*,-9%,-5%[38.3 µM],8.2µM*,i,i
CCN(CC)CCNc1nc2c(c(=O)n(C)c(=O)n2C)n1C/C=C(/C)Cl,0%,1%,1%,16µM*,i,i
NN=C1c2ccccc2C(=O)C1C(=O)C(c1ccccc1)c1ccccc1 (stereo not drawn),4%,4%,0%,12µM*,i,i
Cc1ccc(NC(=S)N(CCCN2CCC(C)CC2)Cc2ccco2)cc1C,-3%,-2%,-2%,u,23µM*,i
Cn1c(=O)cnc2cnc(Nc3ccccc3)nc21,x,x,-1%,x,x,x
CCn1c(SCc2ccc(OC)c(F)c2)nc2ccccc2c1=O,6%,-2%,7%,18µM*,u,i
CCc1cccc(NC(=O)C2CCC(CNS(=O)(=O)c3ccc(Br)s3)CC2)c1 (stereo not drawn),x,x,0%,x,i,i
N#C/C(=C/c1ccc(-c2ccc(S(N)(=O)=O)cc2)o1)C(=O)Nc1ccccc1,-1%,5%,18%,28%,i,i
CC1CCCC(C)N1C(=O)COC(=O)Cc1ccc(Cl)cc1 (stereo not drawn),0%,1%,0%,-4%,i,i

# From PubChem
